# Results reported in PubChem BioAssay (Tox21).
# Inconclusive results are not listed. Entries that show only a call come without a potency. Calls of active or inactive are those of the source. Unless noted, calls follow the shape of the dose curve; as a rule, active = well fitted curve in the direction sought with a large enough effect in the repeat runs; inconclusive = weak or mixed curves; inactive = no such curve, though single readings can be large; an effect the other way counts as inactive or inconclusive.
# Assays:
# [1] = qHTS assay to identify small molecule antagonists of the sonic hedgehog signaling (Shh) pathway (AID 1259369; calls by dose curve; also: nearly all actives have a fitted effect of over 45% in size; also: potency is read from the fitted curve at half-maximal effect)
# How it was run: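 Screening used 3T3Gli1-Luc cells at 2,000 per well, compounds delivered in DMSO, and conditioned medium as agonist stimulus; plates incubated 24hr at 37 C and 5% CO2 before a 30min luciferase step.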
# [2] = biological target: Estrogen receptor beta (Homo sapiens) (UniProt Q92731); assay: qHTS assay to identify small molecule antagonists of the estrogen receptor beta (ER-beta) signaling pathway (AID 1259378; active = well fitted inhibition curve with a large enough effect in the signal ratio in the repeat runs, not every such curve was filed as active; the % refers to the signal ratio; also: potency is read from the fitted curve at half-maximal effect)
# Chain of Estrogen receptor beta (Homo sapiens) (Q92731 whole entry, looked up): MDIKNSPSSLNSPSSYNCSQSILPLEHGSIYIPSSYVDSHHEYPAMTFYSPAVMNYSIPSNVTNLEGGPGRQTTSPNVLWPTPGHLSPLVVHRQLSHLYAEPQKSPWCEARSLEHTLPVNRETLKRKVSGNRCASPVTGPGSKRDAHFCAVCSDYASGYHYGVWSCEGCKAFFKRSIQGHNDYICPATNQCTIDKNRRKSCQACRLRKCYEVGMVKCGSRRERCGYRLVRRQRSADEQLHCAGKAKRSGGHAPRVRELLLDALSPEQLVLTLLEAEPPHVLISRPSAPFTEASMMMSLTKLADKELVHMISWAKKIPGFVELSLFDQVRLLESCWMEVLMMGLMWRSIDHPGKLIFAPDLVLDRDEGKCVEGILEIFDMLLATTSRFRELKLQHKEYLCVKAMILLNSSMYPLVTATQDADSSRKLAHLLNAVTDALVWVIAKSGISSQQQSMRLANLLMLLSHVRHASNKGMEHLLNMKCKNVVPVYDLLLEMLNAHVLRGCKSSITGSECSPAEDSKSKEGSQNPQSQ
# How it was run: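 ER-beta-UAS-bla HEK293T (GripTite) cells in 2% charcoal-stripped FBS medium were preincubated 6 hr at 37C, dosed with compound, then stimulated with 1 nM E2 (final) for 16 hr; beta-lactamase reporter read by B/G FRET fluorescence after 2 hr substrate loading.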
# [3] = qHTS assay to identify small molecule agonists of the androgen receptor (AR) signaling pathway in the presence of an antagonist - cell viability counter screen (AID 1259379); also: nearly all actives have a fitted effect of over 25% in size; also: potency is read from the fitted curve at half-maximal effect
# How it was run: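 In MDA-kb2 cells (human breast carcinoma, MMTV-luciferase), compounds at 15 concentrations plus 3.0uM nilutamide; 16 hr, 37C, 0% CO2; CellTiter-Fluor fluorescence read for viability.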
# [4] = biological target: Androgen receptor (Homo sapiens) (UniProt P10275); assay: qHTS assay to identify small molecule agonists of the androgen receptor (AR) signaling pathway in the presence of an antagonist (AID 1259381; calls by dose curve; also: nearly all actives have a fitted effect of over 15% in size; also: potency is read from the fitted curve at half-maximal effect)
# Chain of Androgen receptor (Homo sapiens) (P10275 whole entry, looked up): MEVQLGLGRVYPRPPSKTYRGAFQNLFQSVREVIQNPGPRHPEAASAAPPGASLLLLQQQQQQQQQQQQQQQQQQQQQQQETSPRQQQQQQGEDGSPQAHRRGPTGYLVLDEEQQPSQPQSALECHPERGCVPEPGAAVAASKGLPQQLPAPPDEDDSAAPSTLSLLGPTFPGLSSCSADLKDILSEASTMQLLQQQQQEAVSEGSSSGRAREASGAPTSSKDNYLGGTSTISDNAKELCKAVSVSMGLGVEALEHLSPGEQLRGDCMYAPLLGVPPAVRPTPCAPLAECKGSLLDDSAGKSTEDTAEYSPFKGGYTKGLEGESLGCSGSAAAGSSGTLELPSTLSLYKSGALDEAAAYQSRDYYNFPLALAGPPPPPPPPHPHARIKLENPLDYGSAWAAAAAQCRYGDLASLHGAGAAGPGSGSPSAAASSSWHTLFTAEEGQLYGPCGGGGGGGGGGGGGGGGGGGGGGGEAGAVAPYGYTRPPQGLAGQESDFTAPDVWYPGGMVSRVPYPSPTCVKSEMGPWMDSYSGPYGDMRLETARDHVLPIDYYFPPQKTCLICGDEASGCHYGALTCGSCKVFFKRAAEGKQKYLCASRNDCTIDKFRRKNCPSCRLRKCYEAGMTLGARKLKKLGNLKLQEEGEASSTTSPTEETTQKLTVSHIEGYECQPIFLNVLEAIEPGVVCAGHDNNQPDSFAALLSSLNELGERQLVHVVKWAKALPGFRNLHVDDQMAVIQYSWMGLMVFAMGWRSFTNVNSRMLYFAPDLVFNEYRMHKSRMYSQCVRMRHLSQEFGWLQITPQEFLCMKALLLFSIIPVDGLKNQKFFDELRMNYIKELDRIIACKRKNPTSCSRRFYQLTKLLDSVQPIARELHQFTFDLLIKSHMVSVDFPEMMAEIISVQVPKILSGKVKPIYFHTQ
# How it was run: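 Here, 15-concentration compound series were pin-transferred onto MDA-kb2 MMTV-luciferase cells already dosed with nilutamide (3.0uM final). After 16hr at 37C, ONE-Glo was added and luminescence read 30min later at room temperature.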
# [5] = qHTS assay to identify small molecule agonists of the estrogen receptor alpha (ER-alpha) signaling pathway in the presence of an antagonist - cell viability counter screen (AID 1259386);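 also: cells exposed to compounds for 22 h at 37 °C before the viability read; nearly all actives have a fitted effect of over 30% in size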; also: potency is read from the fitted curve at half-maximal effect
# How it was run: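 Fluorescent CellTiter-Fluor viability signal from VM7Luc4E2 cells, with the reagent added during the final hour of a 22hr compound exposure at 37C in the presence of 10.0nM ICI-182,780.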
# [6] = biological target: Progesterone receptor (Homo sapiens) (UniProt P06401); assay: qHTS assay to identify small molecule agonists of the progesterone receptor (PR) signaling pathway (AID 1346784; calls by dose curve; also: nearly all actives have a fitted effect of over 30% in size; also: potency is read from the fitted curve at half-maximal effect)
# Chain of Progesterone receptor (Homo sapiens) (P06401 whole entry, looked up): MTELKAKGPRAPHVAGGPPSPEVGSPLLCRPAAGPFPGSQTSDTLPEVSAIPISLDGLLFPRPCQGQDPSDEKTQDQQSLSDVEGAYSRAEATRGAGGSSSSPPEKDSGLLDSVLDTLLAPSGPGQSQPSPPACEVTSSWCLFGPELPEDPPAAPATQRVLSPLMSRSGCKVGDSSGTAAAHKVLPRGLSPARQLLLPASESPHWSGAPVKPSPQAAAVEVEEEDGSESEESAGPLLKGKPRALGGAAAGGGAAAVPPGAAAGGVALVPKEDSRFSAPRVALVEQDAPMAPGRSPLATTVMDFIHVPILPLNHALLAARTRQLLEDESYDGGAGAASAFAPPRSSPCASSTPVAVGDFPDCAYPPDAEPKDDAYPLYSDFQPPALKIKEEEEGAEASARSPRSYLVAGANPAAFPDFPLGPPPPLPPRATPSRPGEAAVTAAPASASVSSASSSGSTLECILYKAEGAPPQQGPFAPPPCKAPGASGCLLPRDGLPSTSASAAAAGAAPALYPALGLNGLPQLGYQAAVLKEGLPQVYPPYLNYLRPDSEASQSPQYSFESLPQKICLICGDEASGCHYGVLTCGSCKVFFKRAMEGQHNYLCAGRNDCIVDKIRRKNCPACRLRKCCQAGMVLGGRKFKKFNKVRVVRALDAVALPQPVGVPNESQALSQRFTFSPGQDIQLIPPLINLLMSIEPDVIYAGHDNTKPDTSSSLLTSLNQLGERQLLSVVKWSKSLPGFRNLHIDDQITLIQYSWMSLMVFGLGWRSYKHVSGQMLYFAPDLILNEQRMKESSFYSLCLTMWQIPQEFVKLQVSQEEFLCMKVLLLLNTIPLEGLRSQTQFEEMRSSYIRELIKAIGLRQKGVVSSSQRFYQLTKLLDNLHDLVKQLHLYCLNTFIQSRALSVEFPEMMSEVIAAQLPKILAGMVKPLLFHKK
# How it was run: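 Agonist qHTS: compounds pinned onto 3,000 PR-UAS-bla HEK 293T cells per well in charcoal-stripped serum medium, 16hr at 37C, then beta-lactamase activity measured by LiveBLAzer FRET fluorescence after 2 hours at room temperature.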
# [7] = biological target: Progesterone receptor (Homo sapiens) (UniProt P06401); assay: qHTS assay to identify small molecule antagonists of the progesterone receptor (PR) signaling pathway (AID 1346795; active = well fitted inhibition curve with a large enough effect in the signal ratio in the repeat runs, not every such curve was filed as active; the % refers to the signal ratio; also: potency is read from the fitted curve at half-maximal effect)
# How it was run: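 Antagonist mode with agonist R5020 at 1 nM final and 16 hr incubation at 37C. Reporter was beta-lactamase driven by UAS in HEK293T (PR-UAS-bla), 2% charcoal-stripped serum; signal from LiveBLAzer FRET substrate, 2 hr at room temperature.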
# [8] = qHTS assay to identify small molecule antagonists of the progesterone receptor (PR) signaling pathway - cell viability counter screen (AID 1346798); also: nearly all actives have a fitted effect of over 50% in size; also: potency is read from the fitted curve at half-maximal effect
# How it was run: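 Cytotoxicity read as CellTiter-Glo luminescence (30 min, room temperature) in the same wells as the beta-lactamase readout. HEK293T PR-UAS-bla cells in charcoal-stripped 2% FBS received compound and R5020, then 16 h at 37C, 5% CO2.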
# [9] = qHTS assay to identify small molecule agonists of the progesterone receptor (PR) signaling pathway - cell viability counter screen (AID 1346799; calls by dose curve; also: nearly all actives have a fitted effect of over 45% in size; also: potency is read from the fitted curve at half-maximal effect)
# How it was run: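 Cytotoxicity measured by CellTiter-Glo luminescence (30 min, RT) in the same wells as the PR beta-lactamase agonist read. Those HEK293T cells had 16 h compound treatment at 37 C in 2% charcoal-stripped FBS medium.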
# [10] = qHTS assay to identify small molecule antagonists of the TGF-beta/Smad signaling pathway - cell viability counter screen (AID 1346824); also: nearly all actives have a fitted effect of over 50% in size; also: potency is read from the fitted curve at half-maximal effect
# How it was run: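 SBE-bla HEK 293T cells were plated overnight at 37 C, then given compounds in DMSO plus TGF-beta1 (added as 0.25 ng/mL solution) for 5 hr. After the bla read, CellTiter-Glo was added to the same wells and luminescence read after 30 min at room temperature.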
# [11] = qHTS assay to identify small molecule agonists of the TGF-beta/Smad signaling pathway - cell viability counter screen (AID 1346829); also: top concentration of the series differs between compounds; nearly all actives have a fitted effect of over 45% in size
# How it was run: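 In parallel with the Smad reporter read, viability of HEK 293T cells stably carrying SBE-bla is quantified by ATP luminescence following 5 hr compound treatment.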
# [12] = qHTS assay to identify small molecule agonists of the TGF-beta/Smad signaling pathway (AID 1346859; active = well fitted activation curve with a large enough effect in the signal ratio in the repeat runs, not every such curve was filed as active; the % refers to the signal ratio; also: series mostly up to about 77 µM)
# How it was run: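 Fluorescence (ex 405 nm; em 460 and 530 nm) was read 2 h after LiveBLAzer FRET substrate at RT. The preceding compound treatment of overnight-plated SBE-bla HEK293T cells lasted 5 h at 37 C.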
# [13] = biological target: Thyrotropin-releasing hormone receptor (Homo sapiens) (UniProt P34981); assay: qHTS assay to identify small molecule antagonists of the thyrotropin-releasing hormone receptor (TRHR) signaling pathway (AID 1346877; active = well fitted inhibition curve with a large enough effect in the repeat runs, not every such curve was filed as active; also: series mostly up to about 51 µM)
# Chain of Thyrotropin-releasing hormone receptor (Homo sapiens) (P34981 whole entry, looked up): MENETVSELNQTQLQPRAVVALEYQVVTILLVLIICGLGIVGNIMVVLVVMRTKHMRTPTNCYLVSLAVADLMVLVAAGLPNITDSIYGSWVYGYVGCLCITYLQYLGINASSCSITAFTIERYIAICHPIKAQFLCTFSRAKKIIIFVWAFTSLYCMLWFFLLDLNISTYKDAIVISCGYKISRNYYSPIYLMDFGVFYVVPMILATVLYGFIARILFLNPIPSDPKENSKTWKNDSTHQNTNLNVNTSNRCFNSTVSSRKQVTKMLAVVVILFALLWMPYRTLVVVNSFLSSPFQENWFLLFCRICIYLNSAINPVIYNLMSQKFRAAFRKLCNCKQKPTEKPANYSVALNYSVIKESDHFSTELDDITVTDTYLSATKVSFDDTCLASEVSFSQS
# How it was run: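 In this cell-based calcium flux format, HEK293 cells expressing TRHR received test compound for 5 min before the agonist TRH (1 nM final). Dye loading lasted 2 h at 37 °C.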
# [14] = biological target: Thyrotropin-releasing hormone receptor (Homo sapiens) (UniProt P34981); assay: qHTS assay to identify small molecule agonists of the thyrotropin-releasing hormone receptor (TRHR) signaling pathway (AID 1346891; calls by dose curve; also: series mostly up to about 58 µM)
# How it was run: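 Agonist-mode intracellular calcium readout: kinetic fluorescence over 3 min at 1 s intervals after compound addition to TRHR-HEK293 cells (18 h seeded, 2 h dye-loaded at 37 C). Fifteen concentrations, triplicates.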
# [15] = biological target: Estrogen receptor beta (Homo sapiens) (UniProt Q92731); assay: qHTS assay to identify small molecule agonists of the estrogen receptor beta (ER-beta) signaling pathway (AID 1259377; active = well fitted activation curve with a large enough effect in the signal ratio in the repeat runs, not every such curve was filed as active; the % refers to the signal ratio; also: potency is read from the fitted curve at half-maximal effect)
# How it was run: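 Ratiometric beta-lactamase FRET read-out came after 2 h substrate loading at room temperature. It followed 16 h compound treatment at 37C of GripTite HEK293T cells carrying a UAS-bla reporter, plated in 2% charcoal-stripped FBS medium.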
# [16] = qHTS assay to identify small molecule agonists of the estrogen receptor beta (ER-beta) signaling pathway - cell viability counter screen (AID 1259380); also: nearly all actives have a fitted effect of over 30% in size; also: potency is read from the fitted curve at half-maximal effect
# How it was run: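 Viability of ER-beta-UAS-bla HEK293T cells was determined by CellTiter-Glo luminescence following 16 hr treatment with test compounds at 37C.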
# [17] = qHTS assay to identify small molecule antagonists of the estrogen receptor beta (ER-beta) signaling pathway - cell viability counter screen (AID 1259382); also: nearly all actives have a fitted effect of over 55% in size; also: potency is read from the fitted curve at half-maximal effect
# How it was run: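 Tox21 10K library tested in qHTS format on ER-beta-bla HEK293T cells stimulated with 1nM E2; 16 hr treatment at 37C. Same-well CellTiter-Glo luminescence served as the cell viability measure.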
# [18] = biological target: Estrogen receptor (Homo sapiens) (UniProt P03372); assay: qHTS assay to identify small molecule agonists of the estrogen receptor alpha (ER-alpha) signaling pathway in the presence of an antagonist (AID 1259383; calls by dose curve; also: top concentration of the series differs between compounds; nearly all actives have a fitted effect of over 15% in size)
# Chain of Estrogen receptor (Homo sapiens) (P03372 whole entry, looked up): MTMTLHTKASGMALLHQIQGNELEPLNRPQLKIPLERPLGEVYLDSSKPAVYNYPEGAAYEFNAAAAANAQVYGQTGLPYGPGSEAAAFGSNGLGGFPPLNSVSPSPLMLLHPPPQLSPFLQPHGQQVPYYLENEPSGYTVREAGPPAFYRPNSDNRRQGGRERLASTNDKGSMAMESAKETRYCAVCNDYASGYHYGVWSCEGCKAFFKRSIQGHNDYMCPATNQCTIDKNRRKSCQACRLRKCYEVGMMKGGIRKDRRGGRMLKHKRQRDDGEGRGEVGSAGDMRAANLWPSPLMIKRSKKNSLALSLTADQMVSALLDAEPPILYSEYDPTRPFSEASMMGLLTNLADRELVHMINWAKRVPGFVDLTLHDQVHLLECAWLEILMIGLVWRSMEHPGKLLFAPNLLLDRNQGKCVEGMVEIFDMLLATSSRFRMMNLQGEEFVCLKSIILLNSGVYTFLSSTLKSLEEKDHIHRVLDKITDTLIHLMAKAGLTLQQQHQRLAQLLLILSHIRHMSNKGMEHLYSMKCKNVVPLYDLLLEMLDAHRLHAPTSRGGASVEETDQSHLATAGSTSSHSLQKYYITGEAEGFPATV
# How it was run: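 In VM7Luc4E2 cells, 4,000 per well, compounds at 15 concentrations were co-incubated 22hr at 37C with 10.0nM final ICI-182,780. Luminescence from the stably transfected 4×ERE-luciferase reporter was recorded 30min after ONE-Glo addition.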
# [19] = qHTS assay to identify small molecule agonists or antagonists of the thyroid stimulating hormone receptor (TSHR) signaling pathway - wild type cell line counter screen (AID 1259384; calls by dose curve)
# How it was run: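 Wild-type HEK293 cells were plated 18 h at 37 C/5% CO2, pin-dosed with compound plus Ro20-1724 medium, held 30 min at room temperature, then given cAMP-d2 and anti-cAMP-cryptate; fluorescence was read after 1 h. Fifteen concentrations, triplicate.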
# [20] = biological target: Thyrotropin receptor (Homo sapiens) (UniProt P16473); assay: qHTS assay to identify small molecule antagonists of the thyroid stimulating hormone receptor (TSHR) signaling pathway (AID 1259385; calls by dose curve; also: nearly all actives have a fitted effect of over 20% in size; also: potency is read from the fitted curve at half-maximal effect)
# Chain of Thyrotropin receptor (Homo sapiens) (P16473 whole entry, looked up): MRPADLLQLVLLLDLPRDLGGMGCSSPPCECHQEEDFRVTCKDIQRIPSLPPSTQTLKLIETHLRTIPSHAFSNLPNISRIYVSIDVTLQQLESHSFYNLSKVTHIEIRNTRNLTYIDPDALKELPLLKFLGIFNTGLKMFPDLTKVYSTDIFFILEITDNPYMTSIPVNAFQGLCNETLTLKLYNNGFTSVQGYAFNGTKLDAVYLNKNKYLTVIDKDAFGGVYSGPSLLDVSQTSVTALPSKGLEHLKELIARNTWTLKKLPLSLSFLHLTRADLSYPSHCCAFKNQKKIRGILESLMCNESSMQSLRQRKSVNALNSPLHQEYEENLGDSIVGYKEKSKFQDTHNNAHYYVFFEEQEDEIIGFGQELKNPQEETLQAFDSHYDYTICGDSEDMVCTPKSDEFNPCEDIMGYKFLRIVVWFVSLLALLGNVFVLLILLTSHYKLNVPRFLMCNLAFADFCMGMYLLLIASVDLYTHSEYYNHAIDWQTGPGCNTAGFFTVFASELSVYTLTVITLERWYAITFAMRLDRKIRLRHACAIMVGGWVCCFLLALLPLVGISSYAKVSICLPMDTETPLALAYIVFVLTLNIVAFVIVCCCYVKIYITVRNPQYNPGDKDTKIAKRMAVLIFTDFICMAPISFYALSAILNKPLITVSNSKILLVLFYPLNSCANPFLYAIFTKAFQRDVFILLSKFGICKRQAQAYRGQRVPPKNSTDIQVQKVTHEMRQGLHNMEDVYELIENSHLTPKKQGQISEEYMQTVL
# How it was run: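 TSHR-HEK293 cells were plated and held 18 h at 37C/5% CO2, then given compound plus Ro20-1724 and stimulated with TSH at 1.5 ng/mL final. After 30 min at room temperature, cAMP was detected with cAMP-d2/anti-cAMP-cryptate (1 h) by fluorescence.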
Structure (SMILES),Potency [1],Potency [2],Potency [3],Potency [4],Potency [5],Potency [6],Potency [7],Potency [8],Potency [9],Potency [10],Potency [11],outcome [12],Potency [13],Potency [14],Potency [15],Potency [16],Potency [17],Potency [18],Potency [19],Potency [20]
S=C=Nc1ccccc1,inactive,inactive,inactive,inactive,inactive,inactive,inactive,inactive,inactive,inactive,inactive,inactive,inactive,inactive,–,–,–,–,–,–
CCC(C)c1cccc(C(C)CC)c1O (centres undefined),inactive,–,inactive,–,–,inactive,–,inactive,inactive,inactive,inactive,inactive,inactive,inactive,inactive,inactive,inactive,inactive,inactive,–
CCC(OC(C)=O)C(CC(C)NC)(c1ccccc1)c1ccccc1 (centres undefined),30.9 µM (active),–,49 µM (active),inactive,inactive,–,54.9 µM (active),54.9 µM (active),–,–,inactive,inactive,inactive,inactive,–,49 µM (active),54.9 µM (active),inactive,inactive,–
CCN1CCC2(CC1)COc1cc3c(cc12)N(C(=O)c1ccc(-c2ccc(-c4nnc(C)o4)cc2C)cc1)CC3,2 µM (active),–,63.3 µM (active),inactive,–,inactive,–,25.2 µM (active),8.93 µM (active),–,–,–,inactive,inactive,–,6.33 µM (active),11.2 µM (active),–,inactive,–
N#Cc1c2ccccc2cc2ccccc12,inactive,–,–,inactive,–,–,–,inactive,inactive,inactive,inactive,–,–,–,21.6 µM (active),inactive,inactive,inactive,inactive,inactive
CN,inactive,inactive,inactive,–,inactive,inactive,–,inactive,inactive,inactive,–,inactive,–,inactive,–,inactive,inactive,–,inactive,inactive
Cc1ccc(C)c2ccccc12,inactive,inactive,–,inactive,inactive,inactive,inactive,inactive,inactive,inactive,inactive,inactive,inactive,inactive,–,inactive,inactive,–,–,–
CCN(CC)CCc1c[nH]c2ccccc12,50.9 µM (active),–,inactive,–,–,inactive,–,90.4 µM (active),–,inactive,–,inactive,inactive,inactive,inactive,inactive,inactive,inactive,inactive,inactive
Oc1cccc(Cl)c1Cl,inactive,inactive,inactive,–,inactive,–,–,–,27.4 µM (active),inactive,inactive,inactive,inactive,inactive,–,–,–,–,inactive,inactive
Brc1ccc(Oc2ccc(Br)cc2Br)c(Br)c1,inactive,–,inactive,–,inactive,inactive,–,inactive,–,inactive,inactive,inactive,–,inactive,inactive,–,inactive,inactive,inactive,61.2 µM (active)
Cc1cc(C2CC2)nc(Nc2ccccc2)n1,inactive,inactive,–,–,inactive,–,30.6 µM (active),–,–,inactive,–,inactive,–,–,–,–,inactive,inactive,inactive,inactive
COc1nc(C)nc(NC(=O)NS(=O)(=O)c2ccccc2Cl)n1,inactive,inactive,–,–,inactive,inactive,–,inactive,inactive,inactive,inactive,inactive,–,inactive,–,inactive,–,inactive,inactive,inactive
Nc1ccc(N=Nc2ccccc2)cc1,21.7 µM (active),21.7 µM (active),–,–,30.6 µM (active),–,–,–,–,inactive,inactive,inactive,–,inactive,–,–,inactive,inactive,inactive,–
Nc1c(Cl)c(Cl)c(Cl)c(Cl)c1Cl,inactive,–,inactive,54.5 µM (active),–,1.22 µM (active),–,–,–,–,inactive,inactive,inactive,inactive,–,inactive,inactive,–,inactive,inactive
CCOP(=S)(NC(C)C)Oc1ccccc1C(=O)OC(C)C (centres undefined),inactive,–,–,–,inactive,inactive,–,–,–,inactive,inactive,–,–,inactive,inactive,3.86 µM (active),–,inactive,inactive,–
COc1ccc2[nH]cc(CCN(C(C)C)C(C)C)c2c1,inactive,inactive,inactive,–,inactive,–,–,inactive,–,inactive,inactive,–,–,–,–,–,–,–,inactive,inactive
Oc1ccc2[nH]cc(CCCCN3CC=C(c4ccccc4)CC3)c2c1,3.35 µM (active),inactive,–,–,inactive,inactive,inactive,inactive,inactive,inactive,inactive,inactive,–,–,–,29.8 µM (active),–,–,inactive,–
CCCCC/C=C\C/C=C\C/C=C\C/C=C\CCCC(=O)NCC(=O)O,inactive,–,inactive,–,inactive,inactive,26.6 µM (active),inactive,–,inactive,inactive,inactive,–,–,inactive,11.9 µM (active),–,inactive,–,–
O=[N+]([O-])C(Br)Br,inactive,–,–,inactive,–,inactive,inactive,inactive,inactive,inactive,inactive,inactive,inactive,–,inactive,inactive,inactive,–,inactive,–
O=C(CCCCl)c1ccc(F)cc1,inactive,–,inactive,inactive,inactive,inactive,inactive,inactive,inactive,inactive,inactive,inactive,–,–,–,inactive,inactive,inactive,inactive,–
CCN(CC)Cc1nccn1-c1ccc([N+](=O)[O-])cc1C(=O)c1ccccc1Cl,inactive,–,inactive,–,inactive,inactive,–,–,inactive,inactive,inactive,inactive,inactive,inactive,inactive,inactive,inactive,–,inactive,inactive
Cc1nn(-c2cc(NS(C)(=O)=O)c(Cl)cc2Cl)c(=O)n1C(F)F,inactive,–,inactive,inactive,–,inactive,inactive,inactive,inactive,inactive,–,inactive,–,inactive,–,inactive,inactive,–,inactive,–
COC(=O)/C=C(\C)OP(=O)(OC)OC,inactive,–,inactive,–,–,–,–,inactive,inactive,0.174 µM (active),inactive,inactive,inactive,inactive,inactive,inactive,inactive,inactive,inactive,–
CCCCC(CC)COC(=O)OOC(C)(C)C (centres undefined),inactive,–,inactive,–,inactive,–,inactive,inactive,inactive,inactive,inactive,inactive,inactive,inactive,–,inactive,inactive,–,–,–
CC(=O)[O-].CC(=O)[O-].O.O.[Zn+2],inactive,–,inactive,–,inactive,inactive,inactive,inactive,inactive,inactive,inactive,inactive,–,–,–,inactive,inactive,–,–,–
CCCCn1cc[n+](C)c1 (tested in a mixture with another compound),inactive,–,inactive,–,inactive,–,–,inactive,inactive,inactive,–,inactive,–,–,–,inactive,inactive,–,–,–
